This is a sample that favours compounds with a hit; in the whole collection about 1.6% have one here.
KCNQ2 pot – enhances the rat KCNQ2 potassium channel; actives 0.54% (n = 310,000); CHO-K1 KCNQ2, FluxOR thallium flux fluorescence; active compounds read high; O88943; B-score at 10 µM; AID 2239;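 active means fluorescence ratio B-score at least 3 SD of library B-scores, with initial fluorescence B-score within 3 of them, cut at about 5.3 in these data; same plate scores as AID 2156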;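 further: B-score of peak minus minimum over baseline fluorescence ratio after K+ and Tl+ stimulus; positive B-score means potentiation of KCNQ2 with more thallium influx and brighter signal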
KCNQ2 block – inhibitors of rat KCNQ2 potassium channel; O88943; CHO-K1 KCNQ2, FluxOR thallium flux, 20 min; active compounds read low; B-score at 10 µM; actives 1.1% (n = 310,000);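 active means fluorescence ratio B-score at most minus 3 library SDs, with starting brightness B-score within 2 library SDs, cut at about -5.5 in these data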
Kir21 confirm – confirmation of mouse Kir2.1 potassium channel inhibitors; shares compounds with KCNQ2 pot; Kir2.1-expressing cells, FluxOR thallium flux fluorescence; active compounds read low; Tl flux remaining, % of negative control (active compounds read low), % at 10 µM; actives 41% (n = 2,300); AID 2032;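 active means Primary-screen hit whose thallium flux fell at least 3 control SD below untreated wells in both duplicates, with normal baseline fluorescence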;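 further: 0% = blank wells without stimulus and 100% = stimulated no-compound controls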
HEK293 Tl flux – counter-screen for Kir2.1 inhibitors: effect in parental HEK293 cells | FluxOR signal as % of negative control (100 = no effect), % at 10 µM | shares compounds with KCNQ2 pot | FluxOR thallium flux fluorescence; 0% = unstimulated blank wells | actives 19% (n = 2,300);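 active means dye signal at least 3 control SD above or below untreated wells in both duplicates, raw fluorescence within 3, either direction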;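 further: percent is based on the flux ratio of peak minus minimum fluorescence over baseline F0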
CHO-K1 ctr – parental CHO-K1 activity in KCNQ2 potentiator counter-screen. shares compounds with KCNQ2 pot. activity increase over 3SD of controls, % at 10 µM. parental CHO-K1 cells, FluxOR thallium flux fluorescence; zero = vehicle mean+3SD, 100% = vehicle-minus-blank window. actives 43% (n = 1,200);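 active means signal rise of at least 3 SD above the untreated control mean, in both duplicate wells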;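 further: counter screen of KCNQ2 potentiator hits so any rise reflects channel-independent effects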
KCNQ1 sel pot – selectivity of KCNQ2 potentiators: effect on human KCNQ1; shares compounds with KCNQ2 pot; CHO KCNQ1 stable, FluxOR thallium flux fluorescence; beyond 3SD, as % of vehicle-control signal; activation over 3SD threshold, % at 10 µM; actives 28% (n = 1,200);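 active means fluorescence ratio rise of at least 3 SD of vehicle wells above their mean, in both replicate wells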;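 further: 0% = vehicle mean plus 3 SD and 100% = vehicle minus unstimulated blank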
Target sequence (P51787 whole entry, looked up): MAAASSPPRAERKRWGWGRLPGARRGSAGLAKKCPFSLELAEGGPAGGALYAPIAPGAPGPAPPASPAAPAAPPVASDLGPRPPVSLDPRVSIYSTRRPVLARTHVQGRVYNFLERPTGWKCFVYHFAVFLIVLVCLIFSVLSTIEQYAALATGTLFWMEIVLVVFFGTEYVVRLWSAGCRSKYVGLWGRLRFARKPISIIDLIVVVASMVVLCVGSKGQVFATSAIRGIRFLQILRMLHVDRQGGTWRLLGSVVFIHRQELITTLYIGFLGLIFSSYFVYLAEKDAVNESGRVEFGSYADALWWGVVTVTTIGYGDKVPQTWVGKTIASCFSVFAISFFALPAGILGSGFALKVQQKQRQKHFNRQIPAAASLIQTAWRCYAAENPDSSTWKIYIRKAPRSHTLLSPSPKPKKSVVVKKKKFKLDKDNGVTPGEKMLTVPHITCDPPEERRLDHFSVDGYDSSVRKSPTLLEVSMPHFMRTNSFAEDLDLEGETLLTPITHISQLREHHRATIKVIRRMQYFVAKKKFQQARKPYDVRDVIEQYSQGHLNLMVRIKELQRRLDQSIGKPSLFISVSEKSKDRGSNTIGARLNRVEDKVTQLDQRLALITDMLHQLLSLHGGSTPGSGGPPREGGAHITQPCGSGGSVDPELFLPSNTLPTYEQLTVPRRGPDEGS
KCNQ2 pot conf – confirmation of rat KCNQ2 potassium channel potentiators; shares compounds with KCNQ2 pot; CHO-KCNQ2 cells, FluxOR thallium flux fluorescence; potentiation, less the hit threshold, % at 10 µM; actives 68% (n = 1,200); AID 2287;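 active means fluorescence ratio rising 3 SD or more over the vehicle control mean in both replicates, plus primary screen hit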;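 further: peak minus minimum thallium fluorescence divided by baseline after K/Tl stimulus; 0% = vehicle mean plus 3 SD and 100% = vehicle minus unstimulated blank difference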
Kir21 spec – selectivity of KCNQ2 potentiators: effect on mouse Kir2.1. actives 2% (n = 1,200). activity over 3SD threshold, % at 10 µM. shares compounds with KCNQ2 pot. HEK293 Kir2.1, FluxOR thallium flux fluorescence;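 active means fluorescence ratio rise of at least 3 SD above the vehicle-control mean, seen in both replicates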;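 further: 0% = vehicle mean plus 3 SD and 100% = vehicle minus no-stimulus blank window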
KCNQ2 W236L MoA – potentiates the retigabine-insensitive rat KCNQ2 W236L mutant channel; shares compounds with KCNQ2 pot; CHO KCNQ2-W236L, automated patch clamp current; current increase over 3SD of negative controls (%), active compounds read high, % at 25 µM; actives 10% (n = 940);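 active means current increase at least 3 SD of the untreated controls above them in both duplicate recordings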
* hit, by the source's call; i = inactive; . = no result given.

SMILES	KCNQ2 pot	KCNQ2 block	Kir21 confirm	HEK293 Tl flux	others
CC(=O)c1c(C)oc2ccc(NS(=O)(=O)c3ccc(C)cc3)cc12	0.34	i	.	.
C/C(=N/O)c1ccc2c(c1)OCCOCCOc1cc(/C(C)=N/O)ccc1OCCOCCO2	0.29	i	.	.
C=CCn1c(SCc2ccc(Br)cc2F)nc2cc(C(=O)O)ccc2c1=O	5.35*	i	i	i	CHO-K1 ctr=-14.9;KCNQ1 sel pot=-20.1;KCNQ2 pot conf=-2.0;Kir21 spec=-29.3;KCNQ2 W236L MoA=i
Cc1cc(C)nc(NCCCc2ccccc2)n1	.	i	.	.
CC(C)(C)C(=O)Nc1cccc(OC(F)(F)C(F)Cl)c1 (stereo not given)	5.83*	i	i	i	CHO-K1 ctr=-14.8;KCNQ1 sel pot=11.2*;KCNQ2 pot conf=29.9*;Kir21 spec=-40.4;KCNQ2 W236L MoA=i
CCN(CC(=O)Nc1ccc(NC(C)=O)cc1)C(=O)CCCSc1nc2ccccc2[nH]1	.	i	.	.
Cc1ccc(NC(=O)NCC2CC2(Cl)Cl)cc1 (stereo not given)	10.2*	i	i	i	CHO-K1 ctr=21.8*;KCNQ1 sel pot=-20.9;KCNQ2 pot conf=-1.2;Kir21 spec=-30.9;KCNQ2 W236L MoA=i
N=C1S/C(=C\c2ccc(-c3cccc(Cl)c3)o2)C(=O)N1c1nccs1	6.54*	i	i	i	CHO-K1 ctr=-7.3;KCNQ1 sel pot=-21.6;KCNQ2 pot conf=6.8*;Kir21 spec=-38.9;KCNQ2 W236L MoA=i
COc1ccc(-c2n[nH]c(C)c2-c2cnn(-c3ccccc3)c2)c(O)c1C	.	i	.	.
O=C(N/N=C/c1ccc([N+](=O)[O-])cc1)c1cccs1	.	i	.	.
CNCc1ccccc1Sc1ccc(O)c(O)c1	.	i	39.0%*	i
CCC1CCCCN1S(=O)(=O)c1ccc(NC(=O)C2CCCO2)cc1 (stereo not given)	0.05	i	.	.
CN(C)c1ccc(CNc2ccc3c(c2)ncn3C(C)(C)C)cc1	.	i	.	.
CN(C)c1ccc(C(=O)c2ccc(O)cc2O)cc1	0.06	i	i	i
CCCCCCCCNC(C)C(O)c1ccc(SC(C)C)cc1 (stereo not given)	6.84*	i	.	.	CHO-K1 ctr=-55.8;KCNQ1 sel pot=-20.1;KCNQ2 pot conf=-46.2;Kir21 spec=-61.6
CC12CCC(=O)N1C(C(=O)OCc1c(Cl)cccc1Cl)CS2 (stereo not given)	0.68	i	.	.
NC(=O)NC(CC(=O)Nc1cccnc1)c1cccc(Br)c1 (stereo not given)	0.62	i	.	.
CCOC(=O)C(C(=O)OCC)C(C(=O)OCC)N1CCOCC1 (stereo not given)	14.6*	i	.	.	CHO-K1 ctr=-7.1;KCNQ1 sel pot=23.9*;KCNQ2 pot conf=35.0*;Kir21 spec=-56.0;KCNQ2 W236L MoA=i
O=C(COC(=O)CCC(=O)c1cccs1)NC1CC1	.	i	.	.
COc1cc(C(=O)NCCOc2cc(C)cc(C)c2)cc(OC)c1OC	.	i	.	.
COc1ccccc1CN(C)C(=O)C(NC(=O)Cc1cccc2ccccc12)C(C)C (stereo not given)	.	i	.	.
Cc1noc(C)c1COC(=O)CCN1c2ccccc2Sc2ccccc21	.	i	70.0%*	i
CCOc1nc(C)cc(C)c1S(=O)(=O)c1ccc(Cl)cc1	1.12	i	52.5%*	i
O=C(COc1c(Br)cc(Br)c2cccnc12)N1CCCCC1	4.59	i	.	.
O=C(O)c1cc(-c2cccnc2)nc2ccc(Br)cc12	0.58	i	.	.
CCN(c1ccccc1)S(=O)(=O)c1ccc(OC)c(NC(=O)CCc2nc3ccccc3c(=O)[nH]2)c1	0.38	i	.	.
Cc1ccc(C(O)(CCN2CCCCC2)c2ccccc2)cc1 (stereo not given)	.	i	.	.
O=C(Nc1ccccc1)NC1CCCCNC1=O (stereo not given)	0.34	i	.	.
C=CCNC(=S)NNC(=O)c1ccc(C)c(Cl)c1	.	i	.	.
COc1ccc(CCNC/C=C/c2ccccc2)cc1	0.37	i	.	.

From PubChem
